Bioassay records from PubChem.
Sfp PPTase inh – Sfp phosphopantetheinyl transferase inhibition | Biochemical Sfp PPTase activity, qHTS | Potency, µM, inactives show largest response in the series, negative = inhibition, actives largely listed as inhibitors | 310,000 tested, 3.5% active | AID 1490;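 also: the enzyme is Sfp with the accession as filed and its product quenches rhodamine fluorescence; 0% = enzyme reaction without inhibitor and -100% = no enzyme wells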
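Reaction rates are the 30-min fluorescence difference (ex 525, em 598 nm) in wells containing 15 nM Sfp, 5 uM rhodamine-CoA and 12.5 uM BHQ-2-YbbR at pH 7.6 with 10 mM MgCl2.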
VDR inh – inhibitors of human vitamin D receptor; P11473; VDR-SRC2-3 peptide fluorescence polarization, 2 h; Potency, µM, without a hit: max response, negative = inhibition, usual class: inhibitors; 400,000 tested, 0.93% active; AID 504847
Target sequence (P11473 whole entry, looked up): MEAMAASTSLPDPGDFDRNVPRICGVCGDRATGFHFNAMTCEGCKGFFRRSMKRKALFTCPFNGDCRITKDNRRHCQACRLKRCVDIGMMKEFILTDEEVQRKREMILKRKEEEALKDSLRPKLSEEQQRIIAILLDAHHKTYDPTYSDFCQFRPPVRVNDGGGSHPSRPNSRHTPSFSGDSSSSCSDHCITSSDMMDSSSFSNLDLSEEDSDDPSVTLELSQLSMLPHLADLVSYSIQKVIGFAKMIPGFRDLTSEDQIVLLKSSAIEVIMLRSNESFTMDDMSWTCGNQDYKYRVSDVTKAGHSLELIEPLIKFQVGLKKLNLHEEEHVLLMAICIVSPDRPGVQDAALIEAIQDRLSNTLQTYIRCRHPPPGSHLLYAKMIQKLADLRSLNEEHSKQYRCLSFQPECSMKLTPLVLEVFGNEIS
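Signal is fluorescence polarization, reporting how far test compounds block the interaction of VDR with the SRC2-3 coregulator peptide after a 2 h room-temperature incubation.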
12-LOX inh – ALOX12 (human) lipoxygenase inhibition. AID 1671190. Potency, µM (titrated, usually from 108 µM), for the others: at the top dose activity change, negative = inhibition, actives largely listed as inhibitors. 580,000 tested, 1.1% active. purified 12hLO, xylenol orange hydroperoxide absorbance. P18054
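Purified human 12hLO (150 nM final) in 25 mM Hepes, 0.01% Triton X-100, pH 7.0 was preincubated 15 min at room temperature with compound. Then 40 uM arachidonic acid was added, 30 min. Hydroperoxide was read by Fe-XO absorbance ratio 573/405 nm.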
PLK1 PBD block – PLK1 (human) polo-box domain binding inhibition; Plk1 PBD binding of FITC phosphopeptide, fluorescence polarization; Potency, µM, inactives show max response, negative = inhibition, actives largely listed as inhibitors; 360,000 tested, 2.8% active; also: series mostly up to about 57 µM; nearly all actives have a fitted effect of over 65% in size
Active calls of the source: *; ? = inconclusive; . = no result shown; ! = a repeat was not active; [ ] = another dose, or the depositor's remark. An excerpt weighted towards active compounds, which were near 4.2% of everything screened. Calls follow the shape of the dose curve; as a rule, active = well fitted curve in the direction sought with a large enough effect; inconclusive = small, poorly fitted or top-dose-only effect, or another doubt; inactive = no such curve, though single readings can be large; an effect the other way counts as inactive or inconclusive. Unless noted, % is scaled to controls: 0 for no effect and ±100 for the full control effect; potency is read from the fitted curve at half-maximal effect.

SMILES | Sfp PPTase inh | VDR inh | 12-LOX inh | PLK1 PBD block
Cc1ccc(N2NC3(CCCCCC3)NC2=S)cc1 | . | . | 1µM* | .
CC1CC(C)CN(CCOCCSc2ccccc2)C1 (stereo not given) | -20% | -9% | ? | 2%
CC1=CC(=C(C#N)c2nc3ccccc3s2)C=C(C)N1c1ccc(F)cc1 | 7% | 1% | ? | 21µM*
Cc1ccc(OCC(=O)Nc2ccccc2F)cc1 | . | 0% | ? | 0%
O=S(=O)(NCCO)c1ccc(Cl)c(Cl)c1 | . | . | 13% | .
COc1ccc2nc(NC(=O)c3nc(S(=O)(=O)Cc4ccccc4F)ncc3Cl)sc2c1 | . | -5% | -1% | .
CCn1c(CNc2ccc(Cl)cc2)nnc1SCC#N | 6% | 5% | 0% | -1%
Cc1c(CCOC(=O)C23CC4(C)CC(C)(CC(C)(C4)C2)C3)sc[n+]1CC(=O)c1ccccc1 | ? | -19% | ? | -7%
O=c1cc(N2CCN(c3ccc(F)cc3)CC2)[nH]c(=O)n1C1CCCCC1 | 6% | 5% | 385% | 3%
Cc1ccc([C@@H]2[C@@H]3C(=O)N(C)C(=O)[C@@H]3[C@]3(C)C(=O)N(Cc4ccc(-c5ccccc5)cc4)CC(=O)N23)o1 | 50µM* | 1% | -6% | -16%
O=C(CSc1ccccc1C(=O)NCCCN1CCCC1=O)NCc1ccco1 | 45µM* | ? | -10% | -18%
COc1ccc(S(=O)(=O)Nc2ccccc2C(=O)NCc2ccco2)cc1 | -6% | 16% | 0% | 11µM*
Cc1cc(Br)ccc1N=C1NC(=O)CS1 | 40µM* | -5% | 1% | 27µM*
COc1ccc(C2=Nn3c(nnc3-c3ccccc3OC)SC2)cc1OCC1CC1 | . | -17% | 35µM* | .
O=C(O)c1cccc(N/N=C/c2cn(-c3ccccc3)nc2-c2cccs2)c1 | -8% | -4% | 45µM* | ?
COc1cc(C(=O)NC(=S)Nc2ccc(Cl)c(C(=O)O)c2)cc(OC)c1OC | -9% | -9% | ? | -6%
COc1cc(CCC(=O)NC2(C)CCS(=O)(=O)C2)cc(OC)c1OC (stereo not given) | . | -13% | ? | 7%
CNC[C@H]1Oc2c(NC(=O)C3CC3)cccc2C(=O)N([C@H](C)CO)C[C@@H]1C | . | 3% | -22% | 3%
CC(C)N1C(=O)CC2(CC[N+](C)(CCOC(=O)C(c3ccccc3)c3ccccc3)CC2)C1=O (stereo not given) | ? | -12% | ? | 0%
Cc1nc(C2CCC3C4CCC5=CC(=O)CC[C@]5(C)C4CC[C@]23C)cs1 (stereo not given in full) | 79µM* | . | 9% | .
OC[C@H]1O[C@@H](O[C@@H]2[C@@H](CO)O[C@](O)(CO)[C@H]2O)[C@H](O)[C@@H](O)[C@H]1O | 16% | 17% | -10%[22.9 µM] | .
CC1(NC(=O)Cc2ccc(S(=O)(=O)N3CCOCC3)s2)CCS(=O)(=O)C1 (stereo not given) | . | -8% | 7% | 1%
O=C(NNC(=O)c1ccccc1O)c1ccc(Br)cc1 | 27% | -8% | ? | 0%
CCCCCn1c(=O)[nH]c2cc(C(=O)NCc3ccccc3)ccc2c1=O | . | -4% | -10% | .
COc1ccc(N2C(=O)C(Cl)=C(N3CCOCC3)C2=O)cc1 | 2% | 28µM* | -19% | 0%
SMILES | Sfp PPTase inh | VDR inh | 12-LOX inh | PLK1 PBD block
COc1ccc(C(=O)N2CCC[C@@]3(CCN(c4cccc(-c5ccccc5)c4)C3)C2)cc1 | -6% | 40µM* | 10%[57.4 µM] | .
Cc1ccc(-c2cc3n(c2)CCc2ccccc2-3)cc1 | . | . | 16µM* | .
CCCn1c(C)nc2cc(Cl)c(N3CCN(c4nc(-c5ccc(C)cc5)cs4)CC3)cc21 | -8% | -8% | 10% | -24%
Nc1nnnn1CC(=O)N/N=C/c1cccs1 | 8% | -17% | 109% | -11%
C[C@@H](O)[C@@H]1C(=O)N2C(C(=O)O)=C([C@H]3CCCO3)S[C@H]12 | 79µM* | . | . | .
Cn1cc(Br)c(C(=O)NC(=S)N2CCN(c3ccccn3)CC2)n1 | ? | -18% | 3% | -8%
NNc1nc2ccc(Cl)cc2s1 | -22% | -28% | 7.1µM* | 1%
COC(=O)Nc1sc2c(c1C(=O)NCc1ccco1)CCCC2 | 79µM* | 7% | -18% | -13%
C/C(Cc1ccccc1)=N\NC(=O)c1ccccn1 | 50µM* | 9% | 10% | 0%
Cc1nn(-c2ccc(C(C)C)cc2)c(C)c1[C@@H]1C=C[C@@H](NC(=O)NC(C)C)C1 | . | . | 14%[176 µM] | .
CCc1ccc(/C([O-])=C(/C(=S)NCCN2CCOCC2)[n+]2ccccc2)cc1 | 45µM* | -16% | -7% | ?
N#Cc1ccc(OCC(=O)Nc2nc(-c3ccncc3)cs2)cc1 | . | -6% | -3% | -7%
Cc1cc(C)c2cc(C#N)c(SCC(=O)NCc3ccco3)nc2c1 | 22µM* | 7% | 28% | -13%
COc1ccc(/C=N/NC(=O)CCSc2nc3ccccc3s2)cc1 | 5% | -25% | -9% | 30µM*
CCNC(=S)/C(=C(/[O-])c1ccc([N+](=O)[O-])cc1)[n+]1ccccc1 | -15% | -4% | -29% | -15%
CS(=O)(=O)c1ccc(OCC2(CNC3CCC3)C[C@@H](O)[C@@H](O)C2)cc1 (stereo not given in full) | . | . | 22%[176 µM] | .
Cc1ccc2nc(Cl)c(C3CC(c4ccco4)=NN3S(C)(=O)=O)cc2c1 (stereo not given) | -27% | -9% | 13µM*! | -7%
O=C(Nc1cccc(Cl)c1)Nc1cccc(Cl)c1 | -3% | 4% | 9% | -7%
COCc1cc(C)nc(SCC(=O)c2ccc(O)c(O)c2)c1C#N | 56µM* | 3% | 0.89µM* | -28%
CCOC(=O)C1=C(C)NC(C)=C(C(=O)OCC)C1c1cc(N)ccc1OC(F)F | 2% | 1% | -19% | 0%
CCC(CO)Oc1cc(NCc2cccc(C)c2)c2ncn(C(C)C)c2c1 (stereo not given) | . | 89µM* | 0% | -15%
O=C(Cc1cccs1)Nc1nc(-c2cccnc2)cs1 | -6% | -6% | 0% | -4%
Cc1cccc(N(C)c2cc(C)nc3nc(C)nn23)c1 | 8% | -15% | 208% | 30µM*
O=C(Nc1nnc(Cc2ccccc2)s1)C1CCCO1 (stereo not given) | . | . | 18% | .
CCOc1ccc(C(=O)Nc2c(C(=O)Nc3ccccc3OC)oc3ccccc23)cc1OCC | . | -11% | -28% | .
SMILES | Sfp PPTase inh | VDR inh | 12-LOX inh | PLK1 PBD block
CCCNC(=O)N[C@@H]1CCC[C@@H](C(=O)NCCOC)CC(=O)N(C)C1 | . | . | 25µM* | .
CC(C)C[C@@H](CN)NC(=O)c1nc[nH]c1C(=O)N[C@@H](C)C(=O)CNC[C@H](CC(C)C)NC(=O)c1nc[nH]c1C(=O)N[C@@H](Cc1ccccc1)C(=O)O | . | -27% | 5% | ?
CCN1CCN(CC(=O)Nc2cc(S(=O)(=O)N3CCCCC3)ccc2Cl)CC1 | . | 10% | ? | -5%
Nc1sc(Cc2ccccc2)cc1C(=O)c1c(-c2ccccc2)[nH]c2ccccc12 | . | . | ? | 19µM*
O=C1NC(=S)S/C1=C/c1ccc(N2CCOCC2)o1 | ? | ? | . | 57%
COCCCn1c(-c2ccco2)nc2ccccc2c1=O | 17% | -7% | -1% | -8%
Cc1nc2ccccc2cc1C(=O)O | -2% | -2% | 7.9µM*! | -2%
